The text below walks through data of PubChem BioAssay (NCATS).

The structures appear in SMILES notation. Results filed as inconclusive are left out. Active and inactive are the calls of the source. The call rests on the fitted dose curve; in most records, active means well fitted activation curve with a large enough effect; inconclusive means small, poorly fitted or top-dose-only effect; inactive means flat fitted curve, though single readings scatter.

D(1A) dopamine receptor (Homo sapiens), sequence (P21728 whole entry, looked up): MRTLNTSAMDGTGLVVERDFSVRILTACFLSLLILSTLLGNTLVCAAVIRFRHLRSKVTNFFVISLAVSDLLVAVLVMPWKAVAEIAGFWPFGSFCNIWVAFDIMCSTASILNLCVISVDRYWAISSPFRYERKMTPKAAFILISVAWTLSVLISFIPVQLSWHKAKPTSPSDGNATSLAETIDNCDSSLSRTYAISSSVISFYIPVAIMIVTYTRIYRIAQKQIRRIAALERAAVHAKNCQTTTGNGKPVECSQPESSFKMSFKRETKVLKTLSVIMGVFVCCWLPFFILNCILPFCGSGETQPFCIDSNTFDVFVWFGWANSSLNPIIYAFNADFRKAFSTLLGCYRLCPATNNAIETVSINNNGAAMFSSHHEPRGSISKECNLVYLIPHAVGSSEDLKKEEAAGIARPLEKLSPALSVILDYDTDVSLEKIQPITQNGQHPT

This experiment concerns the target D(1A) dopamine receptor (Homo sapiens) (UniProt P21728). Put plainly: HTS Assay for Allosteric Agonists of the Human D1 Dopamine Receptor: Primary Screen for Agonists (AID 488981). The settings on record: Inducible HEK293 T-REx D1 cells, calcium-flux fluorescence, 180 s kinetic; series mostly up to 41.8 µM. The text has this: Dopamine receptors (DARs) are involved in the etiology and/or therapy of a number of neuropsychiatric and endocrine disorders. For instance, all receptor-based antiparkinsonian drugs work via stimulating the […] DAR subtype whereas all FDA-approved antipsychotic agents are antagonists of this receptor. […] There are three different types of allosteric modulators that we are seeking, two of which will stimulate or augment receptor signaling, allosteric agonists and potentiators, while the third, allosteric antagonists, will attenuate receptor signaling. The present primary screening assay measures compound agonism by tracking calcium flux in a […], inducible Hek293 Trex D1 cell line.
Freshly passaged cells are plated in 1536 well black, clear bottom plates at a density of 4000 cells/well in 3 ul of complete media containing 1x tetracycline inducer. After an overnight incubation at 30 C in 5% CO2, cells are loaded with 2 ul of the no wash Calcium Assay Kit (ABD Bioquest) and incubated at room temperature for 30 to 90 minutes. A 10 cycle (1 second/cycle) baseline measurement is taken and then the FDSS online 1536 pintool delivers 23 nl of compound library (as well as dopamine controls) to the plate. The plate is measured for kinetically at 1 cycle/sec for 180 seconds and is considered to be the agonist portion of the assay (eg, compounds which activate a positive calcium response during this portion are flagged as potential agonists). Following the 180 second read, 1 ul of an EC20 of dopamine is delivered by an onboard pipette head. Measurements are taken kinetically for an additional 180 seconds.
In the case of `Nc1nc(N)c2nc(CNc3ccc(C(=O)NC(CCC(=O)O)C(=O)O)cc3)cnc2n1` (configuration not stated), the outcome was inactive.
For `NC(=O)c1ccc2[nH]ccc2c1` the value was “inactive”.
Consider `CCCCS(=N)(=O)CCC(N)C(=O)O` (configuration not stated), for which the outcome was inactive.
For `CC1=C(C(=O)O)N2C(=O)[C@@H](NC(=O)C(N)c3ccccc3)[C@H]2SC1` (some centres not stated) the value was “inactive”; for `CC(=O)[C@H]1CC[C@H]2[C@@H]3CCC4=CC(=O)CC[C@]4(C)[C@H]3CC[C@]12C`, “inactive”.
For `CCN(CC)CC#CCOC(=O)C(O)(c1ccccc1)C1CCCCC1` (configuration not stated) the value was “inactive”.
As for `CC(C)NCC(O)c1ccc(NS(C)(=O)=O)cc1` (configuration not stated), the result was inactive.
The same measure for `NC(=O)c1cccc(N)c1`: “inactive”; for `CCN1CCCC1CNC(=O)c1cc(S(N)(=O)=O)ccc1OC` (configuration not stated): “inactive”.
The same measure for `Cc1ccc(S(=O)(=O)N[C@@H](Cc2ccccc2)C(=O)CCl)cc1`: “inactive”; for `O=C(O)C1CCCN(CCC=C(c2ccccc2)c2ccccc2)C1` (configuration not stated): “inactive”; for `COc1cc2nc(N3CCCN(C)CC3)nc(NC3CCN(Cc4ccccc4)CC3)c2cc1OC`: “inactive”.
Take `N[C@@H](Cc1ccc(O)c(O)c1)C(=O)O`: the outcome was inactive.
For `COc1cc2ncnc(Nc3cccc(Cl)c3)c2cc1OC` the value was “inactive”; for `OCc1ccc(-c2nn(Cc3ccccc3)c3ccccc23)o1`, “inactive”; for `CCN(CC)CCn1c(=O)c(Cc2ccc(OC)cc2)nc2ccccc21`, “inactive”.
For `CC1CC2C3CCC4=CC(=O)C=C[C@]4(C)[C@@]3(F)[C@@H](O)C[C@]2(C)[C@@]1(O)C(=O)CO` (some centres not stated) the value was “inactive”.
